Publication PMC10163288
Not all results are given here. No count for the full screen is at hand.

B1: il2ra_site1_3nfp_normal_mot_HHH_b1_05523_000000027_0001_1_19_H_._HHH_b1_07881_af2_0001_0000100003_0000001_0_af2pred_0001_af2pred_1 (protein)
chain: SSSSTEVSRRVLELIEEALELAQNGNPEEAEEVLREALKLAEEAGNESTARFIRKALEQSSSSSS
B2: il2ra_site1_3nfp_sap_10_mot_cc4219192d8ccd35c40e7b68f9a57604_0001_af2_000000124_0001_16_32_H_._HHH_b2_07250_0001_0000100001_0000001_0_0001 (protein)
chain: SSSSSEIEEEVRELLEEAEQLLKEGDWEEAAKVVEEAMKLASQANDDELDQLIMEWVRKLSSSSS
B3: il2ra_site1_3nfp_sap_18_mot_HHH_b2_03549_000000219_0001_1_18_H_._HHH_b1_06169_0001_0000200013_0000001_0_0001 (protein)
chain: NDERVASKLVEEAARSAGVDEVEVSVSNGTLHVEVSGGDRAARRVEEAAKQIAEWLGVEVEVTFE
B4: il2ra_site1_3nfp_normal_mot_HHH_b1_01231_af2_000000170_0001_1_16_H_._HHH_b1_02076_0001_0000200037_0000001_0_af2pred_0001_af2pred_1_swapped (protein)
chain: SSSSSSREELELKERVLRLLARIRDPEEARRVLEEAEELAKELGDERLLEELEKLLKRLGSSSSS
B5: il2ra_site2_3nfp_sap_21_mot_HHH_b1_06577_af2_000000152_0001_20_36_H_._HHH_b2_07686_0001_0000600063_0000001_0_0001 (protein)
chain: SSSSDEDEERVEKLIEEIERLLEEGDRDEAARLLLEATELAARINNDELARKLLELFLKIQSSSS
B6: il2ra_site2_3nfp_normal_mot_HHH_b1_03851_000000147_0001_21_38_H_._HHH_b1_04525_0001_0000600036_0000001_0 (protein)
chain: SSSSDEERREARELFEELQELLEENDKHAVFEVLMELFELAARTGDEEAARLVLEIYAQLRSSSS
B7: il2ra_site2_2erj_sap_10_mot_HHH_b1_08207_af2_000000250_0001_43_57_H_._HHH_b2_03076_0001_0000100015_0000001_0_0001 (protein)
chain: SSSSDWLHRLYELANRITELASRGNPEEAREVLEELQELAEEANSDNAKWVAEALEKHLNSSSSS
B8: il2ra_site2_3nfp_sap_16_mot_HHH_b1_03316_000000041_0001_39_56_H_._702997820559c2f17efcc64b63c1c749_0001_1_0001_0000200016_0000001_0_0001_af2pred_0001_1_af2pred_ … (protein)
chain: DSEKELFKEALEEGDPALIDAVALAIALAERGKPPEEIEKSVERWLRAQGVPPEEIEEILELLRK
B9: il2ra_site2_3nfp_normal_mot_HHH_b2_01406_000000272_0001_41_55_H_._HHH_b2_00362_0001_0000600032_0000001_0 (protein)
chain: SSSSSDEEEEELEERLEKALEEGDKHLAAQLAAELSELLARLNDPETAVRLAVKVLEFVLSSSSS
B10: il2ra_site2_3nfp_sap_26_mot_HHH_b1_07277_000000260_0001_23_39_H_._HHH_eva_0486_af2_0001_0000400016_0000001_0_0001 (protein)
chain: SAELARRIVELVRRGDPVAEALFALLADVAYKGDPELERLLEEALEALERGNPEEAEEIVRKALK

These binders were tested against il2ra, P01589 (assay: yeast display titration).
Chain of il2ra, P01589 (P01589 whole entry): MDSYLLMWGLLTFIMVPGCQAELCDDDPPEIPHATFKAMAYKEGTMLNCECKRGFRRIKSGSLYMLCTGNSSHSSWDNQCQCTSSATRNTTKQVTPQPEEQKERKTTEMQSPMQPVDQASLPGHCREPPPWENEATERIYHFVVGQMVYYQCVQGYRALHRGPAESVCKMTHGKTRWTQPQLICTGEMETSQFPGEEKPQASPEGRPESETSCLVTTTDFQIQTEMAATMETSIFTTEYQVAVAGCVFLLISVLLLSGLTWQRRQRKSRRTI

Apparent Kd, inactive:
B1 no binding seen
B2 no binding seen
B3 no binding seen
B4 no binding seen
B5 no binding seen
B6 no binding seen
B7 no binding seen
B8 no binding seen
B9 no binding seen
B10 no binding seen
